BL2 CD40 inh: CD40 pathway inhibition in BL2 cells | hit rate 0.94% among 83,000 | BL2 NF-kB luciferase reporter, CD40L-induced, 4 h | AID 1053188 | inhibition, % at 10 µM;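 active = mean inhibition of at least 50% with a set share of replicates also reaching that level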;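 also: 0% = neutral control wells and 100% = IKK inhibitor VII at 50 µM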
* hit, by the source's call; ! = not active in a repeat; [ ] = dose if it differs, or a comment. Shown is part of a subset that was picked to be rich in hits.

SMILES	BL2 CD40 inh
CN1c2ccc(Br)cc2[C@H]2[C@H](CCN2C(=O)C2CCC2)[C@H]1CO	6[25 µM]
CC(C)NC(=O)N(C)C[C@@H]1Oc2ccccc2CC(=O)N(C)C[C@@H]1C	0
COCC#Cc1ccc([C@H]2[C@@H](CO)N3C(=O)CN(C(=O)C4CCCC4)C[C@H]23)cc1	-4
CO[C@H]1CN(C)C(=O)c2cc(NC(=O)C3CCCCC3)ccc2OC[C@@H](C)N(C(=O)c2ccccc2)C[C@@H]1C	-1[25 µM]
C=CC(=O)N1C/C(=C/c2ccc(Cl)cc2)C(=O)/C(=C\c2ccc(Cl)cc2)C1	93*
Nc1ccc(C(=O)NNC(=O)C2COc3ccccc3O2)cc1[N+](=O)[O-] (stereo unspecified)	2
O=C(C1CC1)N1CC2(C1)[C@H](c1ccccc1)[C@@H](CO)N2S(=O)(=O)c1ccccc1	-2[25 µM]
CCS(=O)(=O)Nc1ccc2c(c1)C(=O)N(C)C[C@H](OC)[C@H](C)CN(CC1CCCC1)[C@H](C)CO2	0
CCCNC(=O)N[C@H]1CC[C@@H](CCn2cc(C3CCCC3)nn2)O[C@H]1CO	-7
COc1ccccc1C(=O)NCCC(=O)Nc1nc2ccccc2[nH]1	52*
CC(C)COC(=O)N(C)C[C@H]1OCc2ccccc2-c2c(n(C)c3ccccc23)C(=O)N([C@@H](C)CO)C[C@@H]1C	5[25 µM]
CC(=O)N1C[C@@H]2C(c3ccccc3)[C@H](C1)N2S(C)(=O)=O (stereo partly specified)	9
NC(=O)C(CCCCN1CCCCC1)(c1ccccc1)c1ccccc1	2
C[C@@H](NC(=O)C[C@@H]1C=C[C@H](NC(=O)c2cccnc2)[C@@H](CO)O1)c1ccccc1	1[25 µM]
CO[C@@H](CN(C)S(=O)(=O)c1ccc(Cl)cc1)[C@@H](C)CN(Cc1ccccc1Cl)[C@H](C)CO	2
COc1ccccc1-c1cn(CC[C@@H]2CC[C@H](NC(=O)C3CCCC3)[C@H](CO)O2)nn1	-3
CN([NH2+][O-])c1cc(O)ccc1O	-25[25 µM]
O=C(c1ccco1)N(CCC(c1ccccc1)c1ccco1)Cc1ccccc1 (stereo unspecified)	-1
OC(CCN1CCC2CCC(C2)C1)c1ccc(Br)cc1 (stereo unspecified)	9
C=C(CN(C)C)C(=O)c1ccc(C)cc1C	93*
Cc1ccc(S(=O)(=O)N2CCCC2CNC(=O)c2ccccc2)cc1 (stereo unspecified)	-9
O=C(C[C@@H]1C=C[C@H](NC(=O)Nc2ccccc2F)[C@H](CO)O1)NCc1ccc(-c2ccccc2)cc1	5[25 µM]
COCC#Cc1ccc([C@@H]2[C@H](CO)N3C(=O)CN(C(=O)c4ccncc4)C[C@@H]23)cc1	-6[25 µM]
CC(C)NC(=O)Nc1ccc2c(c1)CC(=O)N(C)C[C@@H](C)[C@H](CN(C)C(=O)NC(C)C)O2	3
O=C(O)c1cccc2cccnc12	4
SMILES	BL2 CD40 inh
O=C(C[C@@H]1CC[C@@H](NS(=O)(=O)c2ccccc2F)[C@@H](CO)O1)NCCCN1CCOCC1	7[25 µM]
N#C[C@H]1N[C@H](CO)[C@H]1c1ccc(C#CC2CCCC2)cc1	62*
O=C(c1ccc(F)cc1)N1C[C@@H]2N[C@H](C1)C2c1ccc(/C=C/c2ccccc2)cc1 (stereo partly specified)	50*![25 µM]
O=C(C[C@H]1CC[C@@H]2[C@H](COC[C@@H](O)CN2CC2CCCC2)O1)NCc1ccc(Cl)cc1	4
COCC(=O)N1CC(=O)N2[C@H](C1)[C@@H](c1ccc(-c3cccnc3)cc1)[C@@H]2CO	0
C[C@H]1CN([C@@H](C)CO)C(=O)CCCn2cc(nn2)CO[C@H]1CN(C)S(=O)(=O)c1ccc(-n2cccn2)cc1	-10[25 µM]
O=C(c1ccc(-c2ccc(Cl)cc2)o1)N1CCN(c2ccc([N+](=O)[O-])cc2Cl)CC1	49*
N#C[C@H]1[C@@H](c2ccc(C#Cc3ccccc3F)cc2)[C@H](CO)N1C(=O)C1CCC1	-1
CCc1nc(N2[C@H](CO)[C@@H](c3ccccc3-c3ccc(F)cc3)[C@@H]2C#N)sc1C	-1[25 µM]
C[C@H](CO)N1C[C@H](C)[C@@H](CN(C)Cc2cccnc2)OCc2ccccc2-c2c(n(C)c3ccccc23)C1=O	3[25 µM]
COc1ccc(OCc2cccc(C(=O)Nc3cc(C)on3)c2)cc1	4
CCCN1[C@H](CO)[C@H](c2ccc(C#Cc3ccccc3)cc2)[C@@H]1CNC1CCCC1	-13[25 µM]
O=C(c1ccc(F)cc1)N1C[C@@H]2N[C@H](C1)C2c1ccc(-c2ccccc2F)cc1 (stereo partly specified)	4[25 µM]
N#Cc1cnc(Nc2nc3ccccc3o2)nc1-c1ccccc1	-20
Cc1nc(-c2ccc3c(c2)OCCO3)cs1	-73
C[C@@H](O)C#Cc1ccc([C@@H]2[C@@H](CO)N3CCCCN(S(=O)(=O)Cc4ccccc4)C[C@H]23)cc1	8[25 µM]
Cc1c(C(=O)OCCOc2ccccc2)[nH]c2c1C(=O)CCC2	66*
CCCNC(=O)N1[C@H](C#N)[C@H](c2ccccc2-c2cccc(OC)c2)[C@@H]1CO	22[25 µM]
COc1ccc(S(=O)(=O)N(C)C[C@@H]2OCCCC[C@H](C)Oc3ccc(NC(=O)Nc4ccc(C(F)(F)F)cc4)cc3C(=O)N([C@@H](C)CO)C[C@@H]2C)cc1	-6
CCOC(=O)CN(c1ccccn1)S(=O)(=O)c1ccccc1	3
N#CC(C#N)=C(N)/C(C#N)=C/c1cc(O)c(O)c(O)c1	-18[25 µM]
O=C(Nc1cccc2cccnc12)c1ccc2c(c1)OCCO2	-40
COc1ccccc1NC(=O)N(C)C[C@@H]1OCc2ccccc2-c2c(n(C)c3ccccc23)C(=O)N([C@@H](C)CO)C[C@@H]1C	-3
O=C(Nc1ccc(S(=O)(=O)N2CCCC2)cc1)c1cnccn1	-3
NC1=C(Cl)C(=O)c2ccc(S(N)(=O)=O)cc2C1=O	60*
SMILES	BL2 CD40 inh
CCOC(=O)c1c(C)nc(C)c(C(=O)OCC)c1-c1cccc([N+](=O)[O-])c1	-3
O=C(Nc1ncccc1O)c1ccc(OCC2CCCO2)cc1 (stereo unspecified)	39
Cn1nc(-c2ccccn2)nc2c(=O)n(C)c(=O)nc1-2	101*
COC1=CC(=O)c2c(ccc3ncnc(N)c23)C1=O	103*
C[C@H]1CN([C@@H](C)CO)C(=O)CCCn2nncc2CO[C@H]1CN(C)S(=O)(=O)c1cn(C)cn1	6[25 µM]
N#C[C@H]1[C@H](c2ccccc2-c2ccccc2F)[C@@H](CO)N1C(=O)C1CCOCC1	-14[25 µM]
COc1cc2c3nnc(-c4ccccc4)c-3cn(Cc3ccc(F)cc3)c2cc1OC	55*
O=C(Cn1ncc(Cl)c(Cl)c1=O)NC1CCCCC1	97*
Cc1ccc(O)c(N=Nc2ccccc2)n1	55*[25 µM]
Cc1ccnc(Nc2nc3ccccc3o2)n1	68*
Cc1noc(C)c1S(=O)(=O)Nc1ccc2c(c1)C(=O)N([C@@H](C)CO)C[C@@H](C)[C@@H](CN(C)Cc1ccc3c(c1)OCO3)OCCCC[C@@H](C)O2	12
O=C(CCNC(=O)c1ccccc1Cl)Nc1nc2ccccc2[nH]1	-11
COc1ccc2c3c(n(C)c2c1)[C@H](CO)N(C(=O)Nc1ccc(F)cc1)CC31CCN(C(=O)Nc2ccc(F)cc2F)CC1	68*[25 µM]
COc1ccc(NC(=O)N(C)C[C@H]2OCCCC[C@H](C)Oc3ccc(NC(=O)c4ccncc4)cc3C(=O)N([C@@H](C)CO)C[C@H]2C)cc1	-14[25 µM]
c1cc2nncn2nc1N1CCCC1	12
CN(C)C(=O)c1ccc(-c2ccc3c(c2)[C@@H]2[C@@H](CCN2C(=O)C2CCC2)[C@H](CO)N3C)cc1	4
CO[C@H]1CN(C)C(=O)c2cccc(C#N)c2OCC[C@@H]2CC[C@@H](OC)[C@H](CN(C)C(=O)[C@@H]1C)O2	-7[25 µM]
O=C(CN1C(=O)c2ccccc2S1(=O)=O)Nc1ccccn1	7
CC(C)NC(=O)N(C)C[C@H]1Oc2ncccc2C(=O)N(C)C[C@@H]1C	9
COc1ccc(S(=O)(=O)N(C)C[C@@H]2OCc3cn(nn3)CCCC(=O)N([C@H](C)CO)C[C@@H]2C)cc1	1[25 µM]

Source: PubChem (Broad Institute)
